Source: the supplement of paper PMC6555819

These sequences were tested on PPARg homodimer (NR concentration 180 nM) (assay: PBM binding z-score (relative to random genomic background probes); higher = stronger binding; sequences stand for … in GC…GCGATTGACAGCGTAGAATGAAGG).
Outline: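 The probes on custom Agilent 4×180K protein-binding microarrays were double-stranded, with 34-nt variable regions bearing direct-repeat seeds, single-nucleotide variants, half-site ablations and random human genomic background sequences. Incubation lasted 1 h with ligand-free nuclear receptor dimers in PBS pH 7.4, 2% milk, 0.02% Triton X-100, 1 mM DTT, 0.2 mg/mL BSA and 0.4 mg/ml salmon testes DNA. Antibodies against each partner (one per run) detected bound dimers, and fluorescence scans were regression-normalized. Binding z-scores take the random background probes as reference.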

Sequence	PBM binding z-score
TGAATGAGGTTAAAGATCAGGGACCGTGGCGTCG	1.52
CAAACTTGGTCACGAAAGGTCAAAGTCGAATGAC	4.33
GGAACGAGGGCAAAGTTGATTGCATCTGTCGACG	0.375
CCTCGGAGGACAGAAGGTCAGAGCGGTCCGCTTT	1.2
CAGCCTCGGTCAGGGCCAGTATAGGAGGAACGTT	-0.745
TCGAGTAGGTTAGTCGAGGCATTCAGCCAACATA	0.168
CGTCCAATGTCATAGGAGGTCAGTGAAGACAGAT	1.72
GCTGCTTGGTCAGGTTGGTCAGCTAACGGGTACG	-0.123
GCAGACAGGTGAAGCGCAGGTAACTCAGGGTGGC	-0.277
GCTAGCAGGCCATTTGGGTCCCTCAATGACGGGC	-1.41
ATCTCTAGGTTACCAAGTTCAGTGAATGCCGAAC	1.15
CGTCCAAGGTCAATGCTAAGTCAGTGAAAGCATT	2.4
ATCGAAAGGTCTAGGTGAGTATAGAGAAAGGGAA	0.408
CATACAGGGTCAGCTTGGCCAGAGTAGGGACGGC	1.09
CCTACTGGGCTACGAAAGGTCATTGATTCAGTGA	3.32
ATATGTAGGTTGCATCCGGGTCATTCAGGCTATG	0.466
TAGCCTAGGTCATTCAAGGGCCAGTATAGAAAGC	1.31
AGAATGAGGATACCAAAGATCAGGGAAACGCTTG	-1.29
